48 compounds from PubChem BioAssay AID588855 (National Center for Advancing Translational Sciences (NCATS), 2011) can be followed below.

Molecules are shown by their SMILES. Hit rate of the full screen: of about 410,000 compounds, about 5,000 (1.2%) were called active. Another 13% or so got no clear call; they are omitted. This excerpt belongs to a sample that is enriched for actives. Unmarked numbers belong to inactive results. Calls follow the shape of the dose curve; as a rule, active = well fitted inhibition curve with a large enough effect; inconclusive = small, poorly fitted or top-dose-only effect; inactive = no such curve, though single readings can be large or run the other way.
% is scaled to controls: 0 for no effect and ±100 for the full control effect; potency is read from the fitted curve at half-maximal effect.

The experiment can be described thus: qHTS for Inhibitors of TGF-b. Also: nearly all actives have a fitted effect of over 65% in size. Particulars: HepG2 CAGA-GFP TGF-b/SMAD3 reporter, GFP fluorescence, 18 h, TGF-beta stimulated, 500 pg/mL final; series mostly up to 46.1 µM; activity, negative = inhibition: at the top concentration. The procedure, abridged:
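First, reporter cells (HEPG2 CAGA-GFP) rested 2 h at 37 degrees C. Next, compounds were pinned in and TGF-beta added to 500 pg/mL final. After 18 h, GFP was imaged per cell and summed per well.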
(In general: In qHTS, concentration-response curves come from the screen itself.)
On to `COc1ccc(CCNC(=O)CCc2c(C)nc3c(c(C)nn3-c3ccc(C)c(C)c3)c2C)c(OC)c1OC`, for which the “activity, negative = inhibition” value is 1.19%.
Consider `CCOc1cc(C2C(C(=O)Nc3ccc(OC)cc3)=C(C)Nc3nc(SC)nn32)ccc1O` (stereo not drawn), for which the “activity, negative = inhibition” value was 0.0326%.
Consider `COc1ccc(/C=C/c2noc(-c3ccccc3O)n2)cc1OC`, for which the “activity, negative = inhibition” value was -13.3%.
On the same count and under the same terms, next, `Cc1csc2nc(COC(=O)c3ccc(NC(=O)COc4ccccc4F)cc3)cc(=O)n12`: -17.6%; `COc1ccc(C(=O)Nc2ccc(-n3nncc3-c3ccccc3)cc2)cc1OC`: 13.3%.
On the same count and under the same terms, in the case of `Oc1ccc(N2CCN(C(=S)NCc3ccccc3)CC2)cc1` it was -0.832%.
The same measure, in the same setting: next, `COc1ccc(C(=O)NCCNc2ccc([N+](=O)[O-])cn2)cc1`: 1.81%.
Regarding `Cc1nnc(SC(C(=O)Nc2cc(Cl)cc(Cl)c2)c2ccccc2)[nH]c1=O` (stereo not drawn), the Potency was 17.8 µM (active).
As to `CCc1cccc(NC(=O)CSc2nccn2C)c1`, the “activity, negative = inhibition” value was -2.18%.
Turning to `Cc1ccc(C=O)c([B-](F)(F)F)c1`, the “activity, negative = inhibition” value is 14.7%.
As for `Cc1ccc(NC(=O)c2nc(S(=O)(=O)Cc3cccc(C)c3)ncc2Cl)cc1`, the Potency is 3.16 µM (active).
For the compound `O=C(CSc1ncc(S(=O)(=O)c2ccc(Br)cc2)c(=O)[nH]1)Nc1ccc2c(c1)OCCO2`, the “activity, negative = inhibition” value was 32.6%.
In the case of `Cc1nnc(N2CCC(C(=O)Nc3ccc(F)cc3)CC2)c2nn(-c3ccc(Cl)cc3)c(C)c12`, the Potency is 10 µM (active).
With `CCCOc1ccccc1C1CC(=O)Nc2cc3c(cc21)OCO3` (stereo not drawn), the Potency is 7.08 µM (active).
Consider `CCOC(=O)c1cc2c(=O)n3ccccc3nc2n(CCCOC)c1=NC(=O)C(C)(C)Oc1ccc(Cl)cc1`, for which the “activity, negative = inhibition” value was 5.9%.
Still for that read-out and setting: next, `CC(=O)Nc1ccc2nc(SCCOc3cc(C)cc(C)c3)sc2c1`: -6.33%; `CN1CCN(CCCCOc2cccc3ccccc23)CC1`: -3.76%; `CCN(CC)CCNC(=O)c1cc2c(=O)oc3ccc(C)cc3c2s1`: -1.4%.
For the compound `Fc1cccc(Cc2c(-c3cccc(Cl)c3)nc3ccc(Br)cn23)c1`, the Potency is 14.1 µM (active).
Turning to `Fc1ccccc1Cc1ccc(Cl)nn1`, the “activity, negative = inhibition” value is -7.59%.
With `CN(CC(=O)Nc1cccc(C(F)(F)F)c1)S(=O)(=O)c1cccs1`, the “activity, negative = inhibition” value was -21.3%.
In the case of `CCOC(=O)c1ccc(-c2ccc(/C=C(\C#N)C(=O)Nc3ccc(C)cc3)o2)cc1`, the “activity, negative = inhibition” value was -1.98%.
Regarding `CCOC(=O)c1cc2c(n(-c3ccc(C)cc3)c1=O)CCCC2=O`, the “activity, negative = inhibition” value was 4.92%.
Still for that read-out and setting: in the case of `Cc1nc(N2CCOCC2)c2c(C(=O)NCc3cccc(Cl)c3)c(C)oc2n1` it was -6.9%; in that of `Nc1ccc(/C=C/c2ccnc3ccccc23)c([N+](=O)[O-])c1`, 1.61%.
Still for that read-out and setting: next, `Cc1cccc(C)c1NC(=O)CN(C)C(=O)CCC(=O)c1ccccc1`: 2.94%.
Consider `CCOC(=O)c1ccc(NC(=O)Cn2c(=O)n(-c3ccc(C)cc3)c(=O)c3c2cnn3C)cc1`, for which the “activity, negative = inhibition” value is -13.3%.
Same read-out and setting: next, `CCOc1ccc(CCNC(=O)Cn2nc(CC)n3c(cc4sc(CC)cc43)c2=O)cc1OCC`: -29.1%; `COc1cccc(N2CC(NC(=O)/C=C\c3ccccc3)CC2=O)c1` (stereo not drawn): -8.37%.
Turning to `Cc1ccccc1C(=O)N(Cc1ccc(N(C)C)cc1)CC1CCCO1` (stereo not drawn), the “activity, negative = inhibition” value is -0.952%.
Same read-out and setting: next, `COC(=O)c1ccc(OC)c(Cn2c(=O)n(Cc3ccccc3)c(=O)c3c2c2cc(OC)ccc2n3C)c1`: -1.14%; `O=C(CSc1oc(-c2ccc(F)cc2)nc1S(=O)(=O)c1ccc(Br)cc1)NC1CCCCC1`: 11.8%.
Regarding `COc1cccc2sc(N(CCCN(C)C)C(=O)CCS(=O)(=O)c3ccccc3)nc12`, the Potency was 1.12 µM (active).
`Cc1ccc(OCC(=O)OCc2cc(=O)n3nc(C4CC4)sc3n2)cc1C`: the “activity, negative = inhibition” value is 4.88%.
Still for that read-out and setting: next, `CCc1ccc(NC(=O)Nc2ccncc2)cc1`: -6.39%.
As to `O=C(NCc1cn2ccsc2n1)Nc1cccc(Cl)c1`, the “activity, negative = inhibition” value is 5.96%.
Still for that read-out and setting: next, `CC(C)CNc1ncnc2c1nnn2C`: -15.1%; `Nc1c(Cl)cc(-c2csc(N3CCCC3c3nc4cc(Cl)c(Cl)cc4n3CCOCCO)n2)cc1Cl` (stereo not drawn): 3.19%.
As to `O=C(NCCCO)C(=O)Nc1c2c(nn1-c1ccc(F)cc1)CSC2`, the “activity, negative = inhibition” value is 4.69%.
Still for that read-out and setting: in the case of `O=C(Nc1ccc2ccccc2c1[N+](=O)[O-])c1ccccc1` it was -1.78%.
For the compound `Cn1nc(-c2ccccc2)c(-c2ccccc2)c(C(=O)Nc2ccc(S(N)(=O)=O)cc2)c1=O`, the “activity, negative = inhibition” value was -0.749%.
Turning to `CCCCN1C(=O)c2[nH]nc(-c3ccccc3O)c2C1c1cccc(OCc2ccccc2)c1` (stereo not drawn), the Potency is 15.8 µM (active).
In the case of `CCN(CC)S(=O)(=O)c1cc(C(=O)Nc2cc(S(=O)(=O)N3CCOCC3)ccc2N2CCCC2)ccc1F`, the “activity, negative = inhibition” value was -17.7%.
For `C=C1C(=O)[C@]23C[C@H]1CCC2[C@@]1(C)C(C[C@@H]3O)[C@](C)(C(=O)O)CC[C@@H]1O` (stereo partly drawn), the Potency is 10 µM (active).
Turning to `Cc1cccc(NS(=O)(=O)c2ccc(-c3cnc(C4CC4)o3)cc2)c1`, the Potency is 11.2 µM (active).
Turning to `O=C(Nc1nc2ccc(F)cc2s1)c1nc(SCc2ccccc2F)ncc1Cl`, the “activity, negative = inhibition” value was -1.74%.
`COc1c(Cl)cc(Cl)cc1C(=O)Nc1cccc2cccnc12`: the “activity, negative = inhibition” value was 17.3%.
`CCOC(=O)c1ccc(N2C(=O)c3n[nH]c(C)c3C2c2ccc(O)c(OC)c2)cc1` (stereo not drawn): the Potency is 11.2 µM (active).
